Where “and” joins values, the source holds several entries; their conditions need not be identical. Equal entries are not always repeated. Inconclusive results are not listed. Calls of active or inactive are those of the source.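 Rule for the calls, unless noted: active = compounds whose cell count with miR-34 switched on is under 0.7 times the count with it off; inactive = the rest.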
Columns and labels:
[1] = compounds altering viability of human ES cells (AID 493140; call rule not given here;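 note: cells exposed to compounds for four days before counting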); details: human embryonic stem cell survival screen; stronger effect = higher value
[2] = P. berghei load reduction in hepatocytes – cell-based, HepG2, luciferase luminescence, HepG2 viability, primary screen (AID 624349; in the data active = parasite load remaining mostly below about 12%, no sharp cut-off; inactive = mostly above about 10%;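 note: 100% = mean of DMSO negative control wells on the same plate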); details: P. berghei liver stage in HepG2, luciferase luminescence, concentration not given here; parasite load remaining: stronger effect = lower value; viability: measured here: HepG2 viability without parasites
[3] = viability loss with induced miR-34 in A549 – imaging, A549 dox-inducible miR-34, nuclei and caspase counts, primary screen (AID 1347080); details: A549 miR-34 inducible, Hoechst nuclei count, 48 h
[4] = MELAS cybrid and Rieske KO viability enhancers – cell-based, MELAS cybrids, Rieske KO mouse fibroblasts, CellTiter-Glo, primary screen (AID 1508586;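 active = mean z-score across replicates of 1.96 or higher in either the MELAS or the Rieske mutant cell line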;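 note: z relative to plate mean and SD of compound and empty wells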); details: low glucose
[5] = galactose survival enhancers in mitochondrial complex I cybrids – cell-based, galactose medium, ATP luminescence, primary screen (AID 1645843;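 active = z-score of at least 1.8 in each of two replicates, scored against plate mean and spread of sample wells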;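 note: positive z means more ATP and so rescue of galactose-driven cybrid death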); details: complex I mutant cybrid cells, 72 h, stronger effect = higher value
[6] = compounds altering circadian rhythm period length – cell-based, LOPAC library, luminescence reporter (AID 2774; call rule not given here;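 note: values are relative to mean of DMSO wells on each plate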); details: circadian reporter cells, at 7 µM, actives lie on both sides
[7] = test system: Hepatitis C virus NS3 helicase; assay: blockers of NS3h binding to ssDNA – biochemical, fluorescence polarization, LOPAC1280 library, primary screen (AID 687035; in the data active = inhibition above about 37%); details: Purified HCV NS3 helicase, Cy5-dT15 ssDNA binding fluorescence polarization; stronger effect = higher value; concentration not given here
[8] = compounds altering Cy5-DNA-NS3h complex signal – biochemical, LOPAC1280, artefact control for HCV NS3 helicase inhibitor project (AID 687037; call rule not given here); details: Cy5-DNA-NS3h complex fluorescence interference counterscreen
[9] = blockers of cellular phospholipid synthesis – cell-based, LOPAC library, screen 4, primary screen (AID 1347384; call rule not given here); details: animal cells, phospholipid biosynthesis inhibition screen; at 10 µM
[10] = molecular target: ATP-dependent translocase ABCB1 (Homo sapiens) (UniProt P08183); assay: P-glycoprotein substrate transport blockade – cell-based (AID 377; in the data active = fluorescence slope change above about 50%); details: MDR1-expressing cells, fluorescent substrate accumulation slope; stronger effect = higher value; concentration not given here
Chain of ATP-dependent translocase ABCB1 (Homo sapiens) (P08183 whole entry, looked up): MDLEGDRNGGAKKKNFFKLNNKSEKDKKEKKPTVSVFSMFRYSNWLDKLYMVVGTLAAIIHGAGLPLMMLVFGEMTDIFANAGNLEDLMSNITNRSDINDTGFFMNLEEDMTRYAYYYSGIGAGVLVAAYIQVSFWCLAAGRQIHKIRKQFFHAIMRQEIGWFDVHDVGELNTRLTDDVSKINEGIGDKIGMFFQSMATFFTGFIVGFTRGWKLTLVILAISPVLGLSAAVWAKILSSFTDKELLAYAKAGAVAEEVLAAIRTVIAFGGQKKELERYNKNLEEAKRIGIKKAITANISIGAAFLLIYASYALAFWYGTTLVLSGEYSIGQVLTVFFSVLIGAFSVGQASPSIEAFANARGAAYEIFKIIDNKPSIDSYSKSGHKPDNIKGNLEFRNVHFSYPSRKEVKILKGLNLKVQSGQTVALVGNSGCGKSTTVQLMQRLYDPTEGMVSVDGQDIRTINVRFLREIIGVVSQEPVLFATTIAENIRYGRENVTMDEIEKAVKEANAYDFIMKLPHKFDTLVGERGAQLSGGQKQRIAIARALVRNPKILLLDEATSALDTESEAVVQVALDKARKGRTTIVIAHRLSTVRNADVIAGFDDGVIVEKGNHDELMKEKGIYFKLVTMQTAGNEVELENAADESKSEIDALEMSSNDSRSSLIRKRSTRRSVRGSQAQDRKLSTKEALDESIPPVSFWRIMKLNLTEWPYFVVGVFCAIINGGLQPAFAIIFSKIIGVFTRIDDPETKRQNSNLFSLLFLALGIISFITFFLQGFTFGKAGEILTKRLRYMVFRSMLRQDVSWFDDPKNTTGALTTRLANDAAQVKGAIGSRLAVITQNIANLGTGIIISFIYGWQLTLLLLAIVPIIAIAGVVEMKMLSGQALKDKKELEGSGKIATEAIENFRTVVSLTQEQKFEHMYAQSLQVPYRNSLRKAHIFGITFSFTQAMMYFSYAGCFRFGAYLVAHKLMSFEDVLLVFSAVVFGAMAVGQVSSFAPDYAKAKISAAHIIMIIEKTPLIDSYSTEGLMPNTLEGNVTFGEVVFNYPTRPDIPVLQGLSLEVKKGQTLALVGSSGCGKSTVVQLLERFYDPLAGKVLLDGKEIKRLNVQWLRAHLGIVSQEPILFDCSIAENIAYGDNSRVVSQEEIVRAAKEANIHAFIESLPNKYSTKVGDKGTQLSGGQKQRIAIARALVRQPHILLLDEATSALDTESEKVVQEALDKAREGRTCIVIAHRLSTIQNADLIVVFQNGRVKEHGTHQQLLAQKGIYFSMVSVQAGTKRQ

[11] = stronger effect = lower value, cell number ratio, induced over uninduced
[12] = measured here: relative caspase fold change +Dox/-Dox
[13] = measured here: total cells with miR-34 induction, stronger effect = lower value
[14] = measured here: total cells without miR-34 induction
[15] = MELAS cybrid survival, CellTiter-Glo 48 h, stronger effect = higher value
[16] = Rieske KO mouse fibroblast survival, CellTiter-Glo 72 h

SMILES	survival [1]	parasite load remaining [2]	viability [2]	fold change [3, 11]	fold change [3, 12]	cell count [3, 13]	cell count [3, 14]	z-score [4, 15]	z-score [4, 16]	z-score [5]	period change [6]	inhibition [7]	fluorescence ratio (interference) [8]	outcome [9]	fluorescence slope change [10]
C[C@H]1[C@H](NC(=O)/C(=N\OC(C)(C)C(=O)O)c2csc(N)n2)C(=O)N1S(=O)(=O)O	21.6 (inactive)	29.2% (inactive) and 123% (inactive) and 17.7% (inactive)	47.3% and 89% and 68%	0.907 (inactive) and 0.865 (inactive)	1.09 and 1.14	8940 and 9450	9850 and 10900	0.296 (inactive) and 0.337 (inactive)	0.0689 and -0.343	0.06 (inactive)					
O=C(O)C=Cc1ccc(Cn2ccnc2)cc1				0.955 (inactive) and 0.883 (inactive) and 0.902 (inactive)	1.3 and 1.43 and 0.779	9560 and 7820 and 10000	10000 and 8860 and 11100	-0.304 (inactive) and -0.385 (inactive)	0.761 and 0.973	0.575 (inactive)					
CCOC(=O)C(CCc1ccccc1)NC1CCc2ccccc2N(CC(=O)O)C1=O (centres undefined)				0.901 (inactive) and 0.923 (inactive) and 1.08 (inactive)	1.61 and 0.619 and 0.514	9200 and 8490 and 8200	10200 and 9200 and 7620	0.349 (inactive) and -0.387 (inactive)	-0.629 and -0.0664	0.855 (inactive) and 0.665 (inactive)					
CNC(=O)[C@H]1O[C@@H](n2cnc3c(NCc4cccc(I)c4)ncnc32)C(O)[C@H]1O (some centres undefined)				1.05 (inactive) and 1.03 (inactive)	0.68 and 1.21	10000 and 5680	9560 and 5540			2.43 (active)	-0.015 h (inactive)	-2% (inactive)	0.9 (inactive)	inactive	
Cc1nn(-c2ccccc2)c(C)c1C=NN1CCN(Cc2ccccc2)CC1				0.991 (inactive) and 0.89 (inactive)	1.98 and 0.283	8530 and 7580	8610 and 8510	1.46 (inactive)	-0.978	-0.13 (inactive)		-4% (inactive)	1 (inactive)	inactive	
CCCCCCCCCCCCCCCCCCOC[C@H](COP(=O)([O-])OCC[N+](C)(C)C)OC	97.7 (inactive)			0.77 (inactive) and 1.03 (inactive) and 1.02 (inactive)	1.7 and 0.981 and 0.958	1920 and 5950 and 5710	2500 and 5760 and 5620			-0.975 (inactive)	-0.025 h (inactive)	0% (inactive)	1 (inactive)	inactive	
CC1CNCCN1S(=O)(=O)c1cccc2cnccc12 (centres undefined)	216 (active)			1.06 (inactive) and 1.03 (inactive)	1.18 and 0.538	11400 and 1600	10700 and 1550			-1.29 (inactive)	0.05 hour (inactive) and -0.065 hour (inactive)	-1% (inactive)	0.9 (inactive)	inactive	
CNCCC(Oc1ccccc1C)c1ccccc1 (centres undefined)				1.03 (inactive) and 0.898 (inactive) and 0.925 (inactive)	1.24 and 2 and 2.24	9740 and 9090 and 9100	9500 and 10100 and 9850	-0.0629 (inactive)	-0.0775	-0.235 (inactive) and -0.28 (inactive)	0.255 h (inactive)	-5% (inactive)	0.9 (inactive)	inactive	
COc1ccc2cc(C(C)C(=O)O)ccc2c1 (centres undefined)		40.8% (inactive)	47.4%	0.873 (inactive) and 1.59 (inactive) and 0.829 (inactive)	1.19 and 0.614 and 0.98	8070 and 7920 and 7570	9240 and 4980 and 9130	-0.171 (inactive) and 0.614 (inactive)	0.627 and 0.253	0.575 (inactive)					
O=C1c2c(O)cc(O)cc2OC(c2ccc(O)c(O)c2)C1O (centres undefined)								-0.361 (inactive)	0.683	0.265 (inactive) and -0.07 (inactive) and 0.43 (inactive)	-0.11 h (inactive)	-3% (inactive)	1 (inactive)	inactive	
O=C1CC(c2ccc(O)cc2)Oc2cc(O)cc(O)c21 (centres undefined)	12.5 (inactive)	129% (inactive) and 75.7% (inactive)	105% and 74.5%	0.857 (inactive) and 0.936 (inactive)	1.25 and 0.746	9030 and 10100	10500 and 10800	-0.339 (inactive)	0.634						29.7% (inactive)
CNCC(O)C(O)C(O)C(O)CO (centres undefined)	4.5 (inactive)	95.3% (inactive)	101%	0.893 (inactive) and 0.901 (inactive)	1.03 and 1.16	8100 and 7840	9080 and 8700	-0.226 (inactive)	0.0963						

Reference: PubChem BioAssay
